HPGD inh: HPGD (human) dehydrogenase inhibition; purified HPGD, NADH fluorescence kinetic, PGE2 substrate; Potency, µM, most hits filed as inhibitors; 4.3% of 150,000 active
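20 nM HPGD preincubated 15 min at room temperature with compound in 50 mM Tris-HCl pH 8, 0.01% Tween 20. Started with 1 mM NAD+ and 30 uM prostaglandin E2; NADH fluorescence (360/450 nm) read 5 times over 30-s intervals, last minus first.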
HttQ103 aggreg: inhibitors of mutant huntingtin aggregate formation in PC12 cells; Potency, µM (series often up to 46.1 µM), actives largely listed as inhibitors; PC12 HttQ103-GFP aggregates, Acumen cytometry, 40 h; 1.1% of 220,000 active; active means well fitted curve in the direction sought with a large enough effect; inconclusive means small, poorly fitted or top-dose-only effect, or another doubt; inactive means no such curve, though single readings can be large; an effect the other way counts as inactive or inconclusive; further: nearly all actives have a fitted effect of over 60% in size
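PC12 cells with ecdysone-inducible HTT exon1 Q103-GFP, induced by 100 nM tebufenozide, given compounds in a concentration series. GFP aggregates (1–25 um, 6 SD above background) counted in lysates by laser-scanning cytometry, 488 nm excitation.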
HTT cytoprotect: cytoprotection in Huntington HTT-Q103 PC12 cell model; PC12 HTT-Q103 induced, cytoprotection, ATP luminescence, 40 h; Potency, µM (series often up to 56.4 µM), hits mostly activators; 0.14% of 230,000 active; active means well fitted curve in the direction sought with a large enough effect; inconclusive means small, poorly fitted or top-dose-only effect, or another doubt; inactive means no such curve, though single readings can be large; an effect the other way counts as inactive or inconclusive; further: nearly all actives have a fitted effect of over 45% in size
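Readout: ATPlite luminescence (ATP level). Model: stable PC12, inducible Htt exon1 Q103-GFP. Inducer: tebufenozide, 100 nM final. Compounds: dose series. No G418 in medium.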
Lamin A splicing: changes lamin A minigene splicing in HeLa cells; HeLa LMNA splicing GFP/RFP minigene ratio, 48 h; Potency, µM (highest dose often 46.1 µM), actives largely listed as inhibitors; 0.01% of 200,000 active; AID 1487; active means well fitted inhibition curve with a large enough effect in the signal ratio, with a control signal flat, not every such curve was filed as active; inconclusive means small, poorly fitted or top-dose-only effect, or effect the other way, or a change in a side signal; the % refers to the signal ratio
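S3 HeLa cells stably expressing lamin A-EGFP splicing minigene plus DsRed2, 600 cells/well, 48 h compound exposure at 37C. Laser-scanning cytometry; analysed as GFP (500-530 nm)/RFP (575-640 nm) total intensity ratio; 0.5% DMSO vehicle.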
JMJD2E inh: blocks human JMJD2E demethylase activity; AID 2147; 1.6% of 230,000 active; JMJD2E catalytic domain, FDH-coupled NADH fluorescence (FDH is formaldehyde dehydrogenase); Potency, µM (doses to about 57.1 µM), hits mostly inhibitors; B2RXH2; further: nearly all actives have a fitted effect of over 50% in size
ALDH1A1 inh: inhibitors of human aldehyde dehydrogenase 1A1. Potency, µM (series often up to 75.3 µM), hits mostly inhibitors. P00352. Purified ALDH1A1, NADH fluorescence, propionaldehyde substrate. 7.3% of 220,000 active
Target sequence (P00352 whole entry, looked up): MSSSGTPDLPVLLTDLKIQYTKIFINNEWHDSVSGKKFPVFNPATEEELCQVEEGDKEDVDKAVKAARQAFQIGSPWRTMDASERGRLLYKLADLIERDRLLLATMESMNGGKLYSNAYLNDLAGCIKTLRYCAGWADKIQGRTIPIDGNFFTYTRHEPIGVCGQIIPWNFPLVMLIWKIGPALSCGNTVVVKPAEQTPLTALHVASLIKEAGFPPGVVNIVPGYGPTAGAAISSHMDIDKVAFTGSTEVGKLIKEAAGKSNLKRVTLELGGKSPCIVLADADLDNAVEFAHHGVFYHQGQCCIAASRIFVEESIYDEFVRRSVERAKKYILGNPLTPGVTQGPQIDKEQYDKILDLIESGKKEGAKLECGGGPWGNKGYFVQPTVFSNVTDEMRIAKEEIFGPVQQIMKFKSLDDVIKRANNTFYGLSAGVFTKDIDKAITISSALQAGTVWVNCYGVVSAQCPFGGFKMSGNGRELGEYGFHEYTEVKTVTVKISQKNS
Hits are given with their value; n = inactive; u = inconclusive; x = not tested or not shown; [ ] = dose if it differs, or a comment. Rows were chosen to be rich in hits. Some 9.2% of all compounds tested hit in one or more screens of this group. Unless noted, the call rests on the fitted dose curve; in most records, active means well fitted inhibition curve with a large enough effect (not every such curve was filed as active); inconclusive means small, poorly fitted or top-dose-only effect, or another doubt; inactive means no such curve, though single readings can be large or run the other way.

SMILES	HPGD inh	HttQ103 aggreg	HTT cytoprotect	Lamin A splicing	JMJD2E inh	ALDH1A1 inh
CC1=Nn2c(nnc2-c2ccco2)SC1	32µM	n	n	n	n	18µM
CS(=O)(=O)Nc1cccc(-c2nc(-n3ccnc3)c3ccccc3n2)c1	x	x	u	u	x	n
CC(=O)Nc1ccc(S(=O)(=O)NCC2CCC(C(=O)NC(C)c3ccc4c(c3)OCCO4)CC2)cc1 (stereo not given)	x	n	n	x	n	u
O=C1NC(=O)[C@@H]2C3c4ccccc4C=CN3[C@H](C(=O)c3cccs3)[C@H]12 (stereo not given in full)	n	n	n	n	u	25µM
CC(C)c1onc(C(=O)Nc2cccnc2Cl)c1[N+](=O)[O-]	x	n	n	u	n	u
Cc1cccc(NC(=S)N/C(=N/S(=O)(=O)c2ccccc2)c2ccccc2)c1	u	n	n	n	n	22.4µM
O=C(Nc1ccc(N2CCN(c3ccc(F)cc3)CC2)c(C(=O)O)c1)c1ccccc1F	x	x	x	n	x	x
CC(=O)Nc1ccc(C(=O)Nc2cc(C(F)(F)F)ccc2-n2cnc3ccccc32)cc1	14µM	n	n[10 µM]	u	n	u
CCOc1cc(/C=C\c2[nH]c(=O)[nH]c(=O)c2[N+](=O)[O-])ccc1OC(C)CC (stereo not given)	u	u	2.5µM	u	n	n
Cc1nc(SCC(=O)NCc2ccccc2)c2oc3ccccc3c2n1	n	n	n	n	n	n
Cc1ccc(S(=O)(=O)N/N=C2/CCCCC2C2CCCCC2)cc1[N+](=O)[O-] (stereo not given)	n	n	n[10 µM]	n	n	35.5µM
c1ccc(C2CN3CCSC3=N2)cc1 (stereo not given)	n	n	u	u	n	n
O=C(NCCc1ccccc1)C1CCN(S(=O)(=O)c2ccc(-n3cnnn3)cc2)CC1	n	2.8µM	n	n	n	14µM
CSC(N)=NCCC[C@@H](N)C(=O)O	x	x	n[1.9 µM]	x	x	x
Cc1ccc(NC(=O)N/C=C/c2ccco2)cc1	n	n	n[10 µM]	n	u	7.94µM
Nc1nnc(Cc2ccccc2)s1	n	n[9.22 µM]	n	n	n	11µM
O/N=C/c1ccc2cccc(O)c2n1	x	n[9.22 µM]	n[10 µM]	x	32µM	x
O=C(CSc1ncccn1)N1CCN(Cc2ccccc2)CC1	n	n	n[1.9 µM]	n	n	28µM
COCCn1c(SCC(=O)N2CCC(C)CC2)nc2ccccc2c1=O	n	n[9.22 µM]	n	n	n	11µM
CC(=O)NC1C(=O)N(Cc2ccccc2)c2ccc(Br)cc21 (stereo not given)	x	n[9.22 µM]	n[10 µM]	x	n	x
COc1ccc(C2C(C#N)=C(N)Oc3cc(O)ccc32)cc1OC (stereo not given)	n	n	n	n	n	n
O=C1C2C3C=CC(CO)(O3)C2C(=O)N1c1ccccc1-c1ccccc1 (stereo not given)	7.9µM	u	n	n	n	1.1µM
COc1ccc(CN(C(=O)Nc2ccccc2)c2ccccn2)cc1OC	x	x	x	n	x	x
CN([C@@H](Cc1ccc(OS(=O)(=O)c2cccc3cnccc23)cc1)C(=O)N1CCN(c2ccccc2)CC1)S(=O)(=O)c1cccc2cnccc12	n	u	x	u	n	n
CC(/C=C/C=C/c1ccccc1)=N\NC(=O)c1cccnc1	x	n	n	x	n	u
SMILES	HPGD inh	HttQ103 aggreg	HTT cytoprotect	Lamin A splicing	JMJD2E inh	ALDH1A1 inh
CN(CC(=O)Nc1ccc([N+](=O)[O-])cc1Br)Cc1c(F)cccc1Cl	x	n[9.22 µM]	n[10 µM]	x	n	10µM
COc1cccc(C(=O)NC(=S)Nn2cnnc2)c1OC	x	n	n	n	n	7.9µM
CCOc1ccc(CN2C(=O)CC(=O)N(S(=O)(=O)c3ccc(OCC)cc3)C2=O)cc1	x	n[9.22 µM]	n[10 µM]	x	n	x
S=C(Nc1ccccc1)Nc1ccccc1C#Cc1ccccc1	u	x	n	x	n	17.8µM
Cc1sc2nc(CN3CCOCC3)nc(N3CCC(C(N)=O)CC3)c2c1C	n	n	n[10 µM]	n	n	n
COc1ccc(CCNC(=O)C2CCN(C(=O)c3cccs3)CC2)cc1	x	n	n	u	n	0.4µM
COc1cc(/C=C2\SC(=N)N(c3ccc4c(c3)OCO4)C2=O)cc(OC)c1O	4µM	n	x	n	n	n
CC1=C(C(=O)OCc2ccccc2)C(C2CC2)NC(=O)N1CCCCCC(=O)O (stereo not given)	n	x	n	x	u	u
Oc1ccccc1N=Cc1c(O)ccc2ccccc12	x	n[9.22 µM]	n[10 µM]	x	25.1µM	u
Cn1c(=O)[nH]c(=O)c2c1nc(SCCO)n2CC(O)COc1ccccc1 (stereo not given)	x	n[9.22 µM]	n[10 µM]	x	n	n
CCOC(=O)c1[nH]ncc1CN1CCCC(C(=O)c2ccc(SC)cc2)C1 (stereo not given)	x	n	n	x	n	35.5µM
COc1cccc(C(=O)Nc2cc(S(=O)(=O)N3CCCCC3)ccc2OC)c1	x	n	x	x	u	u
Oc1c(C(Nc2cccc(C(F)(F)F)c2)c2cccnc2)ccc2cccnc12 (stereo not given)	n	u	n[10 µM]	n	u	20µM
COc1cc(Cl)ccc1NC(=S)N(CCCN1CCOCC1)Cc1cn(C)c2ccccc12	u	u	n[10 µM]	u	n	u
CCN(CC)c1ccc(N)cc1	n	x	n	x	x	3.16µM
COc1cc(/C=N/OCC(=O)Nc2ccc(OC(F)F)cc2)ccc1OCc1ccccc1	n	n	n[10 µM]	u	n	n
C[Si](C)(C)C#Cc1ccccc1NC(=S)Nc1ccccc1	u	x	n	x	u	12.6µM
COc1ccc(N2CCN(C(=O)c3ccc(CS(=O)(=O)c4ccc(OC)cc4)o3)CC2)cc1	n	n	n	n	n	n
CCOc1cc(/C=N\Nc2nc(Nc3ccccc3)nc(N3CCOCC3)n2)ccc1OC(=O)c1ccco1	n	n	u	u	n	n
